The source of these data is PubChem BioAssay (EPA / NIEHS).

Test [1] addresses Transcription factor E2F1 (Homo sapiens) (UniProt Q01094). The test is described as follows: ATG_E2F_CIS: Attagene CIS-FACTORIAL HepG2 Assay for human E2F Transcription Factor 1 (AID 2282935). To be noted: HepG2 Attagene cis-reporter, E2F reporter RNA transcripts; actives raise or lower the signal. The essentials:
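Cis-element reporter mRNA induction in transiently transfected HepG2, 24 h exposure. Activity fitted in both directions relative to DMSO negative control.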

Test [2] in a line: ATG_E_Box_CIS: Attagene CIS-FACTORIAL HepG2 Assay for human Enhancer Box (E-box) (AID 2282936). The following applies: HepG2 E-box cis-reporter transcription, actives raise or lower the signal. The essentials: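 Cells: HepG2 (human liver), transient MRTU transfection. Exposure 24 h. RNA → oligo(dT) RT → PCR → 6-FAM label → HpaI → CE. Activity fitted both directions relative to DMSO.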

Test [3] is described as follows: ATG_M_61_CIS: Attagene CIS-FACTORIAL HepG2 Assay for M61 Transcription Factor (Internal Marker) (AID 2282937). The following applies: HepG2 Attagene CIS-FACTORIAL M61 internal marker reporter; actives raise or lower the signal. The method in brief: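 Multiplexed reporter mRNA assay, HepG2 human hepatoma cells, 24 h treatment. Signal: FAM-labelled, HpaI-digested RT-PCR fragments by CE. Fit: bidirectional, baseline DMSO.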

The nature of test [4]: ATG_EGR_CIS: Attagene CIS-FACTORIAL HepG2 Assay for human Early Growth Response 1 (EGR1) (AID 2282938). The following applies: HepG2 Attagene CIS-FACTORIAL EGR reporter mRNA; actives raise or lower the signal. The essentials: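 Multiplexed cis-reporter system in human hepatoma HepG2 cells, transiently transfected. Cells are dosed for 24 h; reporter transcripts are amplified, fluorescently tagged and sized by capillary electrophoresis, with DMSO as negative control.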

Test [5] can be described thus: ATG_M_19_CIS: Attagene CIS-FACTORIAL HepG2 Assay for M19 Transcription Factor (Internal Marker) (AID 2282939). To be noted: HepG2 Attagene CIS-FACTORIAL M19 internal marker reporter; actives raise or lower the signal. The essentials: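 Internal marker readout, fitted in both directions against DMSO, from HepG2 cells carrying transfected cis-element reporter constructs; RT-PCR and capillary electrophoresis of reporter mRNA after 24 h exposure.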

Test [6] is described as follows: ATG_ERE_CIS: Attagene CIS-FACTORIAL HepG2 Assay for Estrogen Response Element (ERE) (AID 2282940). The following applies: HepG2 ERE cis-reporter, Attagene RNA transcript; actives raise or lower the signal. The essentials:
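After 24 h compound treatment, RNA from transfected HepG2 cells was reverse-transcribed, reporter cDNA PCR-amplified, FAM-labelled, HpaI-cut and resolved by capillary electrophoresis. ERE-driven cis reporter transcripts reflect endogenous factors; gain or loss scored against DMSO.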

Test [7] is described as follows: ATG_Ets_CIS: Attagene CIS-FACTORIAL HepG2 Assay for human Erythroblast Transformation Specific (ETS) (AID 2282941). The following applies: HepG2 ETS cis-reporter transcription, actives raise or lower the signal. The method in brief: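 Steps: transfect HepG2 with multiple reporter units; treat compound 24 h; isolate RNA, DNase-treat, reverse-transcribe; PCR-amplify, label with 6-FAM, digest with HpaI; separate by capillary electrophoresis. Activity fitted both directions versus DMSO.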

Test [8] has as its target Hepatocyte nuclear factor 3-beta (Homo sapiens) (UniProt Q9Y261). The test is described as follows: ATG_FoxA2_CIS: Attagene CIS-FACTORIAL HepG2 Assay for human Forkhead box A2 (FOXA2) (AID 2282942). To be noted: HepG2 cis-reporter transcription factor activity, 24 h; actives raise or lower the signal. The essentials:
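Multiplexed cis-element reporter assay in transiently transfected HepG2. Twenty-four hours post-dosing, RNA was reverse-transcribed, amplified, FAM-labelled, HpaI-digested and separated by CE. Activity gain or loss relative to DMSO.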

Test [9] is described as follows: ATG_FoxO_CIS: Attagene CIS-FACTORIAL HepG2 Assay for human Forkhead box O (FoxO) (AID 2282943). To be noted: HepG2 Attagene cis-reporter, FoxO element, mRNA; actives raise or lower the signal. The method in brief:
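Endogenous transcription factor activity read from multiplexed cis-promoter reporter transcripts in transiently transfected HepG2, 24 h after dosing. Reporter RNA measured via RT-PCR plus capillary electrophoresis of FAM-labeled products; gain or loss relative to DMSO.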

The nature of test [10]: ATG_GATA_CIS: Attagene CIS-FACTORIAL HepG2 Assay for human GATA Binding Protein (AID 2282944). To be noted: HepG2 GATA cis-element reporter, Attagene multiplex mRNA; actives raise or lower the signal. The method in brief:
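Reporter transcripts from a GATA cis-regulated unit, among multiplexed reporters in transfected HepG2 cells, were measured by RT-PCR with capillary electrophoresis after 24 h dosing. Induction or loss scored relative to DMSO.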

Activity calls are given as the source filed them. How the source made its calls: active means hit-call score of the fitted dose curve at least 0.9, where 1 is the maximum; inactive means score below 0.9.

Chain of Hepatocyte nuclear factor 3-beta (Homo sapiens) (Q9Y261 whole entry, looked up): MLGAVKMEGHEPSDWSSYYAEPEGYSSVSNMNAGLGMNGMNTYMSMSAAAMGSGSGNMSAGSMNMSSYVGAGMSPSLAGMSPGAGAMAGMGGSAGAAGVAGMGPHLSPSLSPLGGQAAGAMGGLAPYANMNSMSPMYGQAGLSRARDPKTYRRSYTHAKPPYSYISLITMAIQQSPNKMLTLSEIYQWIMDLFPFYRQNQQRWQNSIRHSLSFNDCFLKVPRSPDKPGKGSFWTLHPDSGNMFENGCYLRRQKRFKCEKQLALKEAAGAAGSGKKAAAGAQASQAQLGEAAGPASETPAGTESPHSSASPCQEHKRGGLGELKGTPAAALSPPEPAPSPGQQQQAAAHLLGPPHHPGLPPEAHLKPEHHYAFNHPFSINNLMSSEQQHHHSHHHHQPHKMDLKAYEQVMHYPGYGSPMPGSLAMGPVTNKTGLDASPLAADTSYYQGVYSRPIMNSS
Chain of Transcription factor E2F1 (Homo sapiens) (Q01094 whole entry, looked up): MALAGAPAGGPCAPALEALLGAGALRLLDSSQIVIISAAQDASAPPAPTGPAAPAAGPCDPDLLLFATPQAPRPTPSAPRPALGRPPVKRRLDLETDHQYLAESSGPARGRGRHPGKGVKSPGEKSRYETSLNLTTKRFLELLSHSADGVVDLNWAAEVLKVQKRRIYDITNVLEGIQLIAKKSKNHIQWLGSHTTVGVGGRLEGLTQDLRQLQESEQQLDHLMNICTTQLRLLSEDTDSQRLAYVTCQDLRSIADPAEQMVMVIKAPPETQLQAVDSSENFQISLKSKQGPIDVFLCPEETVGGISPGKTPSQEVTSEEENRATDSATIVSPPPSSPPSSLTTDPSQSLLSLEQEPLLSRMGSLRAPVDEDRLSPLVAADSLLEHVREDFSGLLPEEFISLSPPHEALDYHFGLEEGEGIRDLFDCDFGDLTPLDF

As for `CC(=O)OC1CCCCC1`, the result in [1], in test [2], in [3], in [4], in test [5] and in [6] was inactive. Besides, the call in test [7], in [8], in test [9] and in test [10] was inactive.
For the compound `CCCCCCCC(=O)OCC(COC(=O)CCCCCCC)OC(=O)CCCCCCC`, the compound was called inactive in test [1], in test [2], in [3], in test [4], in [5] and in test [6]. The result in [7], in test [8], in [9] and in [10] was inactive.
A word on the AC50: it is the concentration giving half of the maximal activity seen. With `CC(C)c1cc(C(C)C)cc(C(C)C)c1`, the result in test [1], in test [3], in [4], in [5] and in [9] was inactive. For the same compound, the AC50 in test [2] was 23.7 µM (active); in [6] it was 168 µM (active); in [7] it was 169 µM (active); in test [8], 160 µM (active); in [10], 178 µM (active).
As for `C[Si]1(C)O[Si](C)(C)O[Si](C)(C)O[Si](C)(C)O[Si](C)(C)O1`, the compound was called inactive in test [1], in [2], in test [3], in test [4], in test [5] and in [6]. The compound was classed as inactive in [7], in [8], in test [9] and in [10].
Take `CCCCCCCCCC[N+](C)(CCCCCCCCCC)CCC[Si](OC)(OC)OC`: the compound was classed as inactive in test [1], in test [3], in [6], in [7] and in test [9]. Besides, the AC50 in test [2] was 17.8 µM (active); in test [4] it was 7.33 µM (active); in [5] it was 17.8 µM (active); in [8], 17.7 µM (active); in test [10], 14.1 µM (active).
On to `CC1=C(O)C(=O)C(C)O1` (stereo not given), for which the outcome in test [1], in test [2], in test [3], in test [4], in [5] and in test [6] was inactive. Besides, the result in test [7], in test [8], in [9] and in [10] was inactive.
Turning to `C=C[C@@]1(C)CC(=O)[C@]2(O)[C@@]3(C)[C@@H](O)CCC(C)(C)[C@@H]3[C@H](O)[C@H](OC(C)=O)[C@@]2(C)O1`, the call in test [1], in [2], in test [3], in test [4], in test [5] and in test [7] was inactive. Further, the result in [8], in [9] and in test [10] was inactive. Moreover, the concentration at half-maximal activity (AC50) in test [6] is 0.895 µM (active).
For `COC(OC)(C(=O)c1ccccc1)c1ccccc1`, the compound was classed as inactive in test [1], in test [2], in test [3], in [5], in test [7] and in test [8]. Further, the compound was called inactive in test [9] and in test [10]. The AC50 is 35.1 µM (active) in test [4] and 2.01 µM (active) in [6].
As for `CC(C)(O)Cc1ccccc1`, the call in test [1], in [2], in [3], in test [4], in test [5] and in [6] was inactive. Further, the outcome in test [7], in test [8], in test [9] and in [10] was inactive.
As to `C=CC(=O)NC(C)(C)C`, the call in [1], in test [2], in test [3], in [4], in [5] and in [6] was inactive. For the same compound, the compound was called inactive in [7], in test [8], in test [9] and in test [10].
In the case of `C=C1C[C@H]2[C@@H]3C=C(C)C4=CC(=O)CC[C@]4(C)[C@H]3CC[C@]2(C)[C@@]1(OC(C)=O)C(C)=O`, the outcome in test [1], in [3], in test [5], in [6], in [7] and in test [8] was inactive. Besides, the concentration at half-maximal activity (AC50) in test [2] is 97.6 µM (active); in [4], 52.3 µM (active); in test [9] it was 93.7 µM (active); in test [10], 93.6 µM (active).
On to `CC(=O)OCc1ccccc1`, for which the call in test [1], in test [2], in [3], in [4], in test [5] and in [6] was inactive. Also, the compound was called inactive in [7], in [8], in test [9] and in test [10].
Consider `CCC[Si](OC)(OC)OC`, for which the compound was called inactive in [1], in test [2], in test [3], in [4], in test [5] and in test [6]. The call in [7], in test [8], in test [9] and in [10] was inactive.
Take `N#Cc1ccc(C2CCCc3cncn32)cc1` (stereo not given): the call in test [1], in [2], in test [3], in test [4], in [5] and in test [7] was inactive. The result in [8], in test [9] and in test [10] was inactive. Besides, the AC50 in [6] is 25.4 µM (active).
With `COC(=O)c1ccccc1C`, the outcome in test [1], in test [2], in [3], in test [4], in test [5] and in test [6] was inactive. The outcome in [7], in test [8], in test [9] and in test [10] was inactive.
Regarding `CC1CCC(C(C)(C)S)C(=O)C1` (stereo not given), the compound was called inactive in test [1], in [2], in test [3], in test [4], in test [5] and in [6]. Besides, the result in test [7], in [8], in [9] and in test [10] was inactive.
Turning to `CCCC1CCCC(=O)O1` (stereo not given), the compound was classed as inactive in test [1], in test [2], in test [3], in test [4], in test [5] and in test [7]. The call in test [8], in [9] and in test [10] was inactive. In test [6], the AC50 is 21.3 µM (active).
Regarding `O=C(OCCc1ccccc1)c1ccccc1`, the compound was classed as inactive in test [1], in test [2], in test [3], in test [4], in [5] and in test [6]. Besides, the compound was classed as inactive in test [7], in test [8], in test [9] and in test [10].
For `Nc1ncnc2nc[nH]c12`, the compound was called inactive in [1], in [2], in test [3], in [4], in [5] and in [6]. Also, the compound was classed as inactive in test [7], in test [8], in test [9] and in test [10].
As for `CC/C=C\CCOC(=O)c1ccccc1O`, the outcome in test [1], in [2], in [3], in [4], in test [5] and in [6] was inactive. For the same compound, the result in [7], in test [8], in [9] and in [10] was inactive.
As to `CC(c1cc(C(C)(C)C)cc(C(C)(C)C)c1O)c1cc(C(C)(C)C)cc(C(C)(C)C)c1O`, the outcome in [1], in test [2], in test [3], in test [4], in test [5] and in test [6] was inactive. Further, the compound was called inactive in [7], in [8], in [9] and in [10].
Consider `c1ccc2c(c1)[nH]c1ccccc12`, for which the compound was classed as inactive in [1], in test [2], in test [3], in test [4], in test [5] and in test [6]. Besides, the outcome in [7], in test [8], in test [9] and in test [10] was inactive.
On to `CCCCCCCCCCCCCc1ccccc1`, for which the result in [1], in test [2], in test [3], in [4], in [5] and in test [6] was inactive. Moreover, the outcome in test [7], in test [8], in [9] and in [10] was inactive.
With `CC(C)CCOCc1ccccc1`, the call in [1], in [2], in [3], in test [4], in test [5] and in [6] was inactive. Further, the compound was called inactive in test [7], in test [8], in test [9] and in test [10].
For `O=C(O)C1CCC(C(=O)O)CC1` (stereo not given), the call in [1], in [2], in [3], in test [4], in test [5] and in test [6] was inactive. Moreover, the call in test [7], in test [8], in [9] and in [10] was inactive.
Turning to `CCCCC(C=O)CC` (stereo not given), the result in [1], in test [2], in [3], in [4], in [5] and in test [6] was inactive. The compound was called inactive in test [7], in test [8], in test [9] and in test [10].
